High-throughput results from PubChem BioAssay.
Shh pathway inh: blocks Sonic Hedgehog signaling | Shh-LIGHT2 Gli-luciferase reporter, 30 h | inhibition, % (no concentration beside the values) | actives 2.1% (n = 22,000);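 active means mean inhibition across valid replicates above about 65%, limit read from the data; inconclusive means mean under the limit, yet half or more replicates past it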;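 further: pathway switched on by Shh-conditioned medium diluted 1 in 25 in low serum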
NOMO-1 viab: STK33 inhibitor candidate reducing NOMO-1 cell viability; NOMO-1 AML viability, CellTiter-Glo luminescence, 72 h; inhibition, % (concentration not given with the values); actives 7.5% (n = 37,000); in the data active means inhibition above about 80%; inconclusive means no clear call, values can overlap the other calls
MITF inhib: blocks MITF activity | actives 0.28% (n = 37,000) | TRPM1 promoter luciferase, luminescence, 24 h | AID 2240 | inhibition, % (test concentration not listed); in the data active means inhibition above about 85%; inconclusive means no clear call, values can overlap the other calls; inactive means below about 68%;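 further: human melanocyte line stably carrying TRPM1 promoter luciferase reporter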
PD-1 reverse act: reversal of PD-1 mediated T-cell inhibition; activation, % (no concentration beside the values); AID 2316; 29,000 tested, under 10 active; primary human CD4 T cells, PD-L1 beads, CellTiter-Glo 96 h; call rule not given here;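 further: 0% = median vehicle wells and 100% = positive control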
The depositor's hits bear a star; ? = inconclusive; . = no result given; ! = not active in a repeat. Compounds with a hit are over-represented: about 8.1% of the library has one in this group of screens.

SMILES	Shh pathway inh	NOMO-1 viab	MITF inhib	PD-1 reverse act
C[C@@H]1CN([C@H](C)CO)C(=O)c2cc(NC(=O)Cc3ccccc3)ccc2O[C@H]1CN(C)Cc1ccc(-c2ccccc2)cc1	-12.1	117.0*	29.0	-9.8
CCCCC/C=C/C(=O)CCc1ccc(O)c(OC)c1	-27.7	118.0*	1.9	-0.2
Cc1cccc(NC(c2ccccc2C)c2ccc3ccc(C)nc3c2O)n1 (stereo not given)	.	120.6*	60.4	-13.0
C[C@@H]1CN([C@H](C)CO)C(=O)c2cccc(NC(=O)Nc3ccc(C(F)(F)F)cc3)c2O[C@@H]1CN(C)Cc1ccc(Cl)c(Cl)c1	31.4	76.2	9.6	-4.0
Cc1cc(C)cc(OCC(=O)Nc2cc(-c3nc4ccc(C)cc4o3)ccc2C)c1	.	105.4*	-29.5	-5.5
O=C(c1cc2nc(-c3ccco3)cc(C(F)(F)F)n2n1)N(Cc1ccccc1)Cc1ccccc1	.	74.5	-3.0	3.2
CCCSc1nc(NCCO)c2c3c(sc2n1)COC(C)(CC)C3 (stereo not given)	.	16.6	4.2	.
C[C@H](CO)N1C[C@H](C)[C@H](CN(C)C(=O)NC2CCCCC2)Oc2ccc(NC(=O)Nc3ccc(C(F)(F)F)cc3)cc2CC1=O	9.4	1.4	-9.4	-2.2
O=C1Oc2cc(O)cc(O)c2[C@@H](c2ccc(O)cc2)[C@H]1[C@H]1C(=O)Oc2cc(O)cc(O)c2[C@H]1c1ccc(O)cc1	-18.8	19.5	-6.7	-1.5
C[C@H]1CN([C@@H](C)CO)C(=O)Cc2cc(NC(=O)Nc3ccccc3)ccc2O[C@H]1CN(C)Cc1ccccc1	25.7	65.1	-13.7	.
CS(=O)(=O)N(CC(=O)Nc1ccc(C(F)(F)F)cc1)c1cccc([N+](=O)[O-])c1	.	121.3*	11.2	-2.4
C[C@H](CO)N1C[C@H](C)[C@@H](CN(C)C(=O)Nc2cccc3ccccc23)Oc2c(NC(=O)c3nc4ccccc4s3)cccc2C1=O	46.2	98.8*	8.3	-3.8
C[C@H]1CN([C@@H](C)CO)C(=O)c2cc(NC(=O)Nc3cccc4ccccc34)ccc2O[C@@H]1CN(C)Cc1ccncc1	.	6.8	11.4	-2.4
Cc1cc(I)cc(C)c1NC(=O)CSc1nnnn1-c1ccccc1	.	6.5	-7.2	1.1
CCc1ccc(C(Nc2ccccn2)c2ccc3ccc(C)nc3c2O)cc1 (stereo not given)	.	110.0*	33.3	.
COc1ccc(C(=O)n2nc3c(c2-c2ccc(OC)cc2)COC(C)(C)C3)cc1	-37.1	-3.5	-65.5	1.4
CC(C)(C)c1ccc(S(=O)(=O)NCC(=O)Nc2ccc3c(c2)OCCO3)cc1	.	16.6	11.9	1.7
C[C@H](CO)N1C[C@H](C)[C@H](CN(C)Cc2ccncc2)Oc2ccc(NC(=O)CCCCCC(=O)Nc3ccccc3N)cc2CC1=O	.	49.3	-13.9	-0.4
COc1ccc(-c2cc3cc(OC)c(OC)cc3c(Cc3ccccc3)n2)cc1	40.4	34.6	-15.7	-0.6
Cc1nc2ccccc2n1CC(O)COc1ccc(C(C)C)cc1 (stereo not given)	.	69.0	33.3	-1.5
C=C1[C@H](OC(=O)C(C)CC)[C@@H](OC(=O)C(C)C)[C@@H](O)C(C)(C)/C=C\[C@H](C)C(=O)[C@@]2(O)C[C@H](C)[C@H](O)[C@@H]2[C@H]1OC(=O)C(C)CC (stereo not given in full)	28.0	60.4	-43.6	55.9*
C[C@H](CO)N1C[C@H](C)[C@H](CN(C)Cc2ccc(C(=O)Nc3ccccc3N)cc2)Oc2ccc(NC(=O)Nc3ccc4c(c3)OCO4)cc2CC1=O	.	126.9*	11.8	-4.8
CC(C)=CCc1c(-c2ccc(O)cc2O)oc2c(CC=C(C)C)c(O)cc(O)c2c1=O	-9.5	23.5	0.4	1.0
NC(=O)C1(N2CCCCC2)CCN(CC(=O)Nc2ccc(Br)cc2)CC1	.	-14.4	10.5	1.3
Cc1noc(C)c1NC(=O)Nc1ccc2c(c1)C(=O)N([C@H](C)CO)C[C@H](C)[C@@H](CN(C)S(=O)(=O)c1c(C)noc1C)OCCCC[C@@H](C)O2	-10.1	-3.3	-5.4	2.7
SMILES	Shh pathway inh	NOMO-1 viab	MITF inhib	PD-1 reverse act
COC(=O)c1c(NC(=S)N2CCN(Cc3c(C)nn(C)c3C)CC2)sc2c1CCC(C)C2 (stereo not given)	.	58.0	43.3	.
COc1ccc(-n2nnnc2SCC(=O)Nc2cc(C)c(Cl)cc2OC)cc1	.	92.2*	42.5	-7.1
Cc1nn(C(C)(C)C)c(OC(=O)c2cccc(Br)c2)c1S(=O)(=O)c1ccccc1	.	119.2*	52.0	-2.5
Cc1ccc(S(=O)(=O)N(C)C[C@@H]2Oc3ccc(NC(=O)Nc4ccc(C(F)(F)F)cc4)cc3C(=O)N([C@H](C)CO)C[C@@H]2C)cc1	16.5	115.2*	65.2	-2.1
Cc1cccc(NC(c2ccccc2[N+](=O)[O-])c2ccc3ccc(C)nc3c2O)n1 (stereo not given)	.	121.0*	53.0	-13.1
O=C1S/C(=C\c2ccc(N3CCOCC3)o2)C(=O)N1c1ccccc1	.	132.2*	-34.4	-0.4
O=C(Cc1ccccc1)NC1CCN(C(=O)c2cccs2)CC1	-19.3	14.5	1.6	0.2
COc1ccc(C(O)CNC(=O)/C=C/c2ccccc2)cc1 (stereo not given)	31.8	112.4*	10.4	-0.3
C[C@@H]1CN([C@H](C)CO)C(=O)c2cc(NC(=O)Nc3ccccc3)ccc2O[C@H]1CN(C)Cc1ccc(C(F)(F)F)cc1	22.9	99.4*	32.5	-8.9
CC(C)(C)c1ccc(OCc2nnc(Sc3ccc([N+](=O)[O-])cn3)n2-c2ccccc2)cc1	.	108.9*	39.2	-10.3
COC(=O)CCN(C(=O)c1ccc(OC(C)=O)cc1)c1ccccn1	.	103.7*	-11.8	.
CN1CCN2c3ncccc3Cc3ccccc3C2C1 (stereo not given)	-16.6	-25.1	-2.9	-2.3
C[C@H]1CN([C@@H](C)CO)C(=O)Cc2cc(NC(=O)Nc3ccc(F)cc3)ccc2O[C@H]1CN(C)Cc1ccc(C(=O)Nc2ccccc2N)cc1	.	128.3*	29.9	-2.0
C[C@H](CO)N1C[C@H](C)[C@@H](CN(C)Cc2ccc(C(F)(F)F)cc2)Oc2c(NC(=O)Nc3ccccc3)cccc2C1=O	-31.0	92.8*	19.7	.
CC(C)=CCCC1(C)C=Cc2c(c(C)cc3c2[nH]c2cc(O)ccc23)O1 (stereo not given)	26.1	107.9*	-12.8	-3.2
C[C@H]1CN([C@@H](C)CO)C(=O)Cc2cc(NC(=O)C3CC3)ccc2O[C@@H]1CN(C)Cc1ccc(C(=O)Nc2ccccc2N)cc1	.	54.7	-1.8	-0.4
COc1ccc(/C=C2/SC(=S)N(C)C2=O)cc1	.	-15.0	-7.8	0.2
